PubChem BioAssay (NCATS)
Records with an inconclusive call do not appear. Calls of active or inactive are those of the source. Calls follow the shape of the dose curve; as a rule, active = well fitted curve in the direction sought with a large enough effect; inconclusive = small, poorly fitted or top-dose-only effect, or another doubt; inactive = no such curve, though single readings can be large; an effect the other way counts as inactive or inconclusive.

Tests used:
NIH3T3 = assay: qHTS assay to identify novel small-molecules to repurpose for Merkel cell carcinoma treatment (AID 1296009); conditions: MCC and control cell lines, CellTiter-Glo viability, 72 h; at 44.8 µM (top of the series) unless noted; also: nearly all actives have a fitted effect of over 60% in size
How it was run: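 Cells were treated for 72 hr at 37 degree celsius with compounds in 8- or 11-point dose response. Viability was read by CellTiter-Glo luminescence, normalized to no-cell (cytotoxicity) and DMSO controls.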

C33A = assay: Primary qHTS to identify gynecologic anti-cancer compounds using libraries of approved drugs and bioactive compounds (AID 1345084); conditions: Gynecologic cancer cell panel viability, ATPlite luminescence, 48 h; series mostly up to 57.5 µM; also: % is scaled to controls: 0 for no effect and ±100 for the full control effect; nearly all actives have a fitted effect of over 55% in size
How it was run: (§1)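 Five-concentration response, 48 h; readout is ATP-driven luciferase luminescence.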

CAOV3 = assay: as above; conditions: Gynecologic cancer cell panel viability, ATPlite luminescence, 48 h; series mostly up to 57.5 µM
How it was run: as §1

CASKI = assay: as above; conditions: Gynecologic cancer cell panel viability, ATPlite luminescence, 48 h; series mostly up to 57.5 µM
How it was run: as §1

Es-2 = assay: as above; conditions: Gynecologic cancer cell panel viability, ATPlite luminescence, 48 h; series mostly up to 57.5 µM
How it was run: as §1

HeLa = assay: as above; conditions: Gynecologic cancer cell panel viability, ATPlite luminescence, 48 h; series mostly up to 57.5 µM
How it was run: as §1

Hek293T = assay: as above; conditions: Gynecologic cancer cell panel viability, ATPlite luminescence, 48 h, control line for the selectivity index; series mostly up to 57.5 µM
How it was run: as §1

JEG-3 = assay: as above; conditions: Gynecologic cancer cell panel viability, ATPlite luminescence, 48 h; series mostly up to 57.5 µM
How it was run: as §1

OV90 = assay: as above; conditions: Gynecologic cancer cell panel viability, ATPlite luminescence, 48 h; series mostly up to 57.5 µM
How it was run: as §1

PA-1 = assay: as above; conditions: Gynecologic cancer cell panel viability, ATPlite luminescence, 48 h; series mostly up to 57.5 µM
How it was run: as §1

SKOV3 = assay: as above; conditions: Gynecologic cancer cell panel viability, ATPlite luminescence, 48 h; series mostly up to 57.5 µM
How it was run: as §1

Tov-21-G = assay: as above; conditions: Gynecologic cancer cell panel viability, ATPlite luminescence, 48 h; series mostly up to 57.5 µM
How it was run: as §1

Tov112D = assay: as above; conditions: Gynecologic cancer cell panel viability, ATPlite luminescence, 48 h; series mostly up to 57.5 µM
How it was run: as §1

C=C1CCC2C(C)(C(=O)O)CCCC2(C)C1CC/C(C)=C\CO (centres undefined)
inactive: outcome (NIH3T3) | Potency (C33A) | Potency (CAOV3) | outcome (CASKI) | Potency (Es-2) | Potency (HeLa) | Potency (Hek293T) | Potency (JEG-3) | Potency (OV90) | Potency (PA-1) | Potency (SKOV3) | Potency (Tov-21-G) | Potency (Tov112D)

CC1(C)O[C@H]2CC(=O)OC[C@@]23C1=C(O)C(=O)[C@]1(C)C3CC[C@@]2(C)[C@H](c3ccoc3)OC(=O)[C@H]3O[C@]321 (some centres undefined)
inactive: outcome (NIH3T3) inactive [at 17.4 µM] | Potency (C33A) | Potency (CAOV3) | outcome (CASKI) | Potency (Es-2) | Potency (HeLa) | Potency (Hek293T) | Potency (JEG-3) | Potency (OV90) | Potency (PA-1) | Potency (SKOV3) | Potency (Tov-21-G) | Potency (Tov112D)

CC(C)C1NC(=O)C2CCCN2C1=O (centres undefined)
inactive: outcome (NIH3T3) | Potency (C33A) | Potency (CAOV3) | outcome (CASKI) | Potency (Es-2) | Potency (HeLa) | Potency (Hek293T) | Potency (JEG-3) | Potency (OV90) | Potency (PA-1) | Potency (SKOV3) | Potency (Tov-21-G) | Potency (Tov112D)

C=C1C(O)CC2C(C(=O)O)=COC(O[C@@H]3O[C@H](COC(=O)c4ccc(O)cc4)[C@@H](O)[C@H](O)[C@H]3O)C12 (some centres undefined)
inactive: outcome (NIH3T3) inactive [at 17.4 µM] | Potency (C33A) | Potency (CAOV3) | outcome (CASKI) | Potency (Es-2) | Potency (HeLa) | Potency (Hek293T) | Potency (JEG-3) | Potency (OV90) | Potency (PA-1) | Potency (SKOV3) | Potency (Tov-21-G) | Potency (Tov112D)

O=C(/C=C/c1ccc(O)c(O)c1)O[C@@H]1[C@@H](O)[C@H](OC2CCCCC2O)O[C@H](CO)[C@H]1O (some centres undefined)
inactive: outcome (NIH3T3) inactive [at 17.4 µM] | Potency (C33A) | Potency (CAOV3) | outcome (CASKI) | Potency (Es-2) | Potency (HeLa) | Potency (Hek293T) | Potency (JEG-3) | Potency (OV90) | Potency (PA-1) | Potency (SKOV3) | Potency (Tov-21-G) | Potency (Tov112D)

CC(=O)OC1C(CO)OC(O[C@H]2[C@H](OC(=O)[C@]34CCC(C)(C)C[C@H]3C3=CCC5[C@@]6(C)CC[C@H](O[C@@H]7O[C@H](C(=O)O)[C@@H](O)[C@H](O[C@@H]8OC[C@@H](O)[C@H](O)[C@H]8O)[C@H]7O[C@@H]7O[C@H](CO)[C@H](O)[C@H](O)[C@H]7O)[C@@](C)(C=O)C6CC[C@@]5(C)[C@]3(C)C[C@H]4O)O[C@H](C)[C@H](OC3OC(C)C(OC4OCC(O)C(O)C4O)C(O)C3O)[C@@H]2O)C(O)C1O (some centres undefined)
inactive: outcome (NIH3T3) inactive [at 9.27 µM] | activity change, negative = cytotoxicity (C33A) 12.2% [at 6.55 µM] | activity change, negative = cytotoxicity (CAOV3) -15% [at 6.55 µM] | activity change, negative = cytotoxicity (CASKI) 7.74% [at 6.55 µM] | activity change, negative = cytotoxicity (Es-2) -0.286% [at 6.55 µM] | activity change, negative = cytotoxicity (HeLa) -1.51% [at 6.55 µM] | activity change, negative = cytotoxicity (Hek293T) 1.03% [at 6.55 µM] | activity change, negative = cytotoxicity (JEG-3) 3.7% [at 6.55 µM] | activity change, negative = cytotoxicity (OV90) -0.616% [at 6.55 µM] | activity change, negative = cytotoxicity (PA-1) 13.7% [at 6.55 µM] | activity change, negative = cytotoxicity (SKOV3) 33.2% [at 6.55 µM] | activity change, negative = cytotoxicity (Tov-21-G) 2.01% [at 6.55 µM] | activity change, negative = cytotoxicity (Tov112D) 5.09% [at 6.55 µM]

CC(C)=CCC[C@](C)(O[C@@H]1O[C@H](CO)[C@@H](O)[C@H](O)[C@H]1O)[C@H]1CC[C@]2(C)[C@@H]1[C@H](O)CC1[C@@]3(C)CC[C@H](O)C(C)(C)C3[C@@H](O[C@@H]3O[C@H](CO)[C@@H](O)[C@H](O)[C@H]3O[C@@H]3O[C@@H](C)[C@H](O)[C@@H](O)[C@H]3O)C[C@]12C (some centres undefined)
inactive: outcome (NIH3T3) inactive [at 9.27 µM] | activity change, negative = cytotoxicity (C33A) -11.8% [at 11.6 µM] | activity change, negative = cytotoxicity (CAOV3) -9.95% [at 11.6 µM] | activity change, negative = cytotoxicity (CASKI) -3.66% [at 11.6 µM] | activity change, negative = cytotoxicity (Es-2) 5.12% [at 11.6 µM] | activity change, negative = cytotoxicity (HeLa) 11.5% [at 11.6 µM] | activity change, negative = cytotoxicity (Hek293T) -2.65% [at 11.6 µM] | activity change, negative = cytotoxicity (JEG-3) -0.108% [at 11.6 µM] | activity change, negative = cytotoxicity (OV90) -3.64% [at 11.6 µM] | activity change, negative = cytotoxicity (PA-1) 24.4% [at 11.6 µM] | activity change, negative = cytotoxicity (SKOV3) 18.8% [at 11.6 µM] | activity change, negative = cytotoxicity (Tov-21-G) -0.988% [at 11.6 µM] | activity change, negative = cytotoxicity (Tov112D) 2.74% [at 11.6 µM]

OC[C@H]1O[C@@H](OCc2ccccc2)[C@H](O)[C@@H](O)[C@@H]1O
inactive: outcome (NIH3T3) | Potency (C33A) | Potency (CAOV3) | outcome (CASKI) | Potency (Es-2) | Potency (HeLa) | Potency (Hek293T) | Potency (JEG-3) | Potency (OV90) | Potency (PA-1) | Potency (SKOV3) | Potency (Tov-21-G) | Potency (Tov112D)

C/C=C/C(=O)OC1/C=C/C(O)C(OC(C)=O)CCC(=O)OC1C (centres undefined)
inactive: outcome (NIH3T3) | Potency (C33A) | Potency (CAOV3) | outcome (CASKI) | Potency (Es-2) | Potency (HeLa) | Potency (Hek293T) | Potency (JEG-3) | Potency (OV90) | Potency (PA-1) | Potency (SKOV3) | Potency (Tov-21-G) | Potency (Tov112D)

C/C(=C\C(=O)C[C@@]12C(=O)O[C@]3(C)CC[C@H]1C[C@H]23)C(N)=O
inactive: outcome (NIH3T3) | Potency (C33A) | Potency (CAOV3) | outcome (CASKI) | Potency (Es-2) | Potency (HeLa) | Potency (Hek293T) | Potency (JEG-3) | Potency (OV90) | Potency (PA-1) | Potency (SKOV3) | Potency (Tov-21-G) | Potency (Tov112D)

CC1(CO)CCCC2(C)C3COC(=O)C3=CC(O)C12 (centres undefined)
inactive: outcome (NIH3T3) | Potency (C33A) | Potency (CAOV3) | outcome (CASKI) | Potency (Es-2) | Potency (HeLa) | Potency (Hek293T) | Potency (JEG-3) | Potency (OV90) | Potency (PA-1) | Potency (SKOV3) | Potency (Tov-21-G) | Potency (Tov112D)

C=CCC1=C[C@]2(OC)[C@H](C)[C@@H](c3ccc(OC)c(OC)c3)O[C@]2(OC)CC1=O
inactive: outcome (NIH3T3) | Potency (C33A) | Potency (CAOV3) | outcome (CASKI) | Potency (Es-2) | Potency (HeLa) | Potency (Hek293T) | Potency (JEG-3) | Potency (OV90) | Potency (PA-1) | Potency (SKOV3) | Potency (Tov-21-G) | Potency (Tov112D)

C[C@]1(OC(=O)/C=C/c2ccc(O)cc2)C[C@@H](O)[C@]2(O)C=CO[C@@H](O[C@@H]3O[C@H](CO)[C@@H](O)[C@H](O)[C@H]3O)C12 (some centres undefined)
inactive: outcome (NIH3T3) inactive [at 17.4 µM] | Potency (C33A) | Potency (CAOV3) | outcome (CASKI) | Potency (Es-2) | Potency (HeLa) | Potency (Hek293T) | Potency (JEG-3) | Potency (OV90) | Potency (PA-1) | Potency (SKOV3) | Potency (Tov-21-G) | Potency (Tov112D)
